Experimental data: paper PMC7862700, “An all-to-all approach to the identification of sequence-specific readers for epigenetic DNA modifications on cytosine”

Columns and labels:
Assay in all cases: DAPPL (digital affinity profiling via proximity ligation, sequencing); 10 mM Tris-HCl pH 7.5, 50 mM NaCl, 1 mM DTT, 4% glycerol, room temperature, 30 min; GST-TFs on glutathione beads, 16-mer random dsDNA library, 0.1% formaldehyde crosslink after washing; high values mean tight binding
Conditions in all cases: protein: recombinant; tags: N-terminal GST; dsDNA, one strand shown
[1] = molecular target: T1, ERF (Homo sapiens, UniProt P50548 1-548)
T1 sequence: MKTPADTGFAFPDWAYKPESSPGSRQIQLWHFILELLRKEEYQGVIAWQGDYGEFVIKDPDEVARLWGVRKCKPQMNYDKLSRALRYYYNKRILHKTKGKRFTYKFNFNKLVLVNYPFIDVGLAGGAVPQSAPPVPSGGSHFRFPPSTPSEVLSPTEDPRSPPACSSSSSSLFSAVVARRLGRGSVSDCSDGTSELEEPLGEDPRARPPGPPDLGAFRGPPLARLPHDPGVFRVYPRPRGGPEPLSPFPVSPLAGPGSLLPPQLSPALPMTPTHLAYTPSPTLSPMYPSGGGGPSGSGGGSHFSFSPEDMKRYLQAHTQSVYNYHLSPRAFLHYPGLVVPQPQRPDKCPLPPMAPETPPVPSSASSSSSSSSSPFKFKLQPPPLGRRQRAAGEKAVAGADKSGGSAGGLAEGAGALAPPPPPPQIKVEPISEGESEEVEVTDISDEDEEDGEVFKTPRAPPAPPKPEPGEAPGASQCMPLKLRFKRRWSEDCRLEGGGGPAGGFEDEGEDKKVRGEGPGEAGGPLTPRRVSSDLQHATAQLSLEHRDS
Procedure, shortened: (§1)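 GST fusions of human transcription factors were expressed in yeast and captured with glutathione beads. Once given DNA barcodes and pooled alongside a tag-only sample, they were incubated for 30 min at room temperature with 200 nmole of a random double-stranded 16-mer DNA library in Tris/NaCl/DTT/glycerol buffer, then washed, crosslinked (0.1% formaldehyde), proximity-ligated, PCR-amplified and sequenced on an Illumina NextSeq500. The binding signal of each hexamer is its read frequency for a factor divided by its frequency for the tag-only sample.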

[2] = molecular target: T2, ETV3L (Homo sapiens, UniProt Q6ZN32 1-361)
T2 sequence: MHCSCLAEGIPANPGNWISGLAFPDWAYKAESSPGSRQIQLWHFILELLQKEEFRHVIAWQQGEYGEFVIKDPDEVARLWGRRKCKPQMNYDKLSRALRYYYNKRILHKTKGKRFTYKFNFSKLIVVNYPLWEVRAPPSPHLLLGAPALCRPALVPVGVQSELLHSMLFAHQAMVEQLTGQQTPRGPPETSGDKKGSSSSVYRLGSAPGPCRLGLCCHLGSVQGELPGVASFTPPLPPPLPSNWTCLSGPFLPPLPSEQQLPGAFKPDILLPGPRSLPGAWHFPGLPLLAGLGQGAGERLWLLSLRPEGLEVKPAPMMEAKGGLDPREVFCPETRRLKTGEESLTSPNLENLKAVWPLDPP
Procedure, shortened: as §1

[3] = molecular target: T3, ETS2 (Homo sapiens, UniProt P15036 1-469)
T3 sequence: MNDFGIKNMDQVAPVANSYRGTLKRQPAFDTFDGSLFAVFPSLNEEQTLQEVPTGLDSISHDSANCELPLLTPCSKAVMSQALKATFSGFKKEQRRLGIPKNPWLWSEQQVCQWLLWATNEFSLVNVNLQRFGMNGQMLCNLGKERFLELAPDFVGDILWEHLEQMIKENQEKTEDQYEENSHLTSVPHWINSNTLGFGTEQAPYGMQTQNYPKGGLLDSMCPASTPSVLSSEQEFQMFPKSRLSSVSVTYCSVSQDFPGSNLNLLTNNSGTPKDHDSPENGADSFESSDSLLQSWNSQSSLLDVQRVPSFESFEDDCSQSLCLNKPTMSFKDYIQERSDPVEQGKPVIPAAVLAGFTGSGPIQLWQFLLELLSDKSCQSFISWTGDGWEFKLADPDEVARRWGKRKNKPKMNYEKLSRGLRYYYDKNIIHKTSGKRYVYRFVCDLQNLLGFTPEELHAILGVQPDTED
Procedure, shortened: as §1

[4] = molecular target: T4, SPDEF (Homo sapiens, UniProt O95238 1-335)
T4 sequence: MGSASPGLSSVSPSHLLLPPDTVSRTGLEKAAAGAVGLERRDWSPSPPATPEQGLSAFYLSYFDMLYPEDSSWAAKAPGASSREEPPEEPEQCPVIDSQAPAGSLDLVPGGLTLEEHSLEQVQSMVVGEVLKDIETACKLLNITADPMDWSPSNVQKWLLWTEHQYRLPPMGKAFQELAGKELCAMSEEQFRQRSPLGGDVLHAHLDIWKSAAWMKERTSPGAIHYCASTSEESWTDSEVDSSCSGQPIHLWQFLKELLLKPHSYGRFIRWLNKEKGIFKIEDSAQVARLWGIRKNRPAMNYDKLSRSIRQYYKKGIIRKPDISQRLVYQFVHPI
Procedure, shortened: as §1

[5] = molecular target: T5, ETV7 (Homo sapiens, UniProt Q9Y603 1-341)
T5 sequence: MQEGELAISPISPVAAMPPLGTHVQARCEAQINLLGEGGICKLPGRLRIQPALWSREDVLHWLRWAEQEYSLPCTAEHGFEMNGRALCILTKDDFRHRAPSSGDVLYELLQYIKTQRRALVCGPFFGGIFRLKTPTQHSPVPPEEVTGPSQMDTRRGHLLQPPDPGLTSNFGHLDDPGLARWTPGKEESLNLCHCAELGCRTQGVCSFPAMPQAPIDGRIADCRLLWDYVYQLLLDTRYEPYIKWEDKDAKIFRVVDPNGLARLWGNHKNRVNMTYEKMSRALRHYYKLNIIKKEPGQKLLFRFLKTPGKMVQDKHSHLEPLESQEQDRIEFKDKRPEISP
Procedure, shortened: as §1

[6] = molecular target: T6, ELF5 (Homo sapiens, UniProt Q9UKW6-2 1-255)
T6 sequence: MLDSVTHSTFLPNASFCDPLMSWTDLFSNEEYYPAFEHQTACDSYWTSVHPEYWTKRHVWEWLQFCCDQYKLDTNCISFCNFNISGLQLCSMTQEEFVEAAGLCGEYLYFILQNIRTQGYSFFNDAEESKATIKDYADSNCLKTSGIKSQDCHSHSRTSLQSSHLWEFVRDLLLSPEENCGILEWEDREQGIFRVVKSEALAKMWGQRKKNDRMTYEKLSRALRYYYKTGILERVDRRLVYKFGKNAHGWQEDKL
Procedure, shortened: as §1

[7] = molecular target: T7, ETV3 (Homo sapiens, UniProt P41162-2 1-143)
T7 sequence: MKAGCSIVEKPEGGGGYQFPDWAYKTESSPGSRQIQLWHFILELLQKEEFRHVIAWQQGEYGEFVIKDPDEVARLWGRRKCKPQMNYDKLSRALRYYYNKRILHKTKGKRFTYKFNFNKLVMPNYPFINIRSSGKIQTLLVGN
Procedure, shortened: as §1

[8] = molecular target: ETV6 (Homo sapiens, UniProt P41212 1-452)
ETV6, sequence (P41212 whole entry): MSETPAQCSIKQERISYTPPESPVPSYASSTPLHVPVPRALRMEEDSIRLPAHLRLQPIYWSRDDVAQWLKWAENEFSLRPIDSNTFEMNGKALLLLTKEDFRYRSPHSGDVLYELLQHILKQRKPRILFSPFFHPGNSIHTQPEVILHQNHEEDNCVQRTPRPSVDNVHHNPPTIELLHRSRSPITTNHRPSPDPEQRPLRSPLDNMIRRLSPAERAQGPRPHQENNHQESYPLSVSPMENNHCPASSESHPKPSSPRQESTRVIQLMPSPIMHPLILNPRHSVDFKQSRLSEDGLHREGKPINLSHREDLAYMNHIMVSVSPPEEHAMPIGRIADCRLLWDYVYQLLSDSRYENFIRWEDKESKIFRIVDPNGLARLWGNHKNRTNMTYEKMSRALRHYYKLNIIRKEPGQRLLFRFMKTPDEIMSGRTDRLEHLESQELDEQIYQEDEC
Procedure, shortened: as §1

## CCCGCA
[1]
  binding signal: 1.24 fold enrichment (6-mer frequency, TF over GST control)
[2]
  binding signal: 1.22 fold enrichment (6-mer frequency, TF over GST control)
[3]
  binding signal: 1.18 fold enrichment (6-mer frequency, TF over GST control)
[4]
  binding signal: 1.27 fold enrichment (6-mer frequency, TF over GST control)
[5]
  binding signal: 1.31 fold enrichment (6-mer frequency, TF over GST control)
[6]
  binding signal: 1.27 fold enrichment (6-mer frequency, TF over GST control)
[7]
  binding signal: 1.2 fold enrichment (6-mer frequency, TF over GST control)
[8]
  binding signal: 1.25 fold enrichment (6-mer frequency, TF over GST control)

## AATGCA
[1]
  binding signal: 1.3 fold enrichment (6-mer frequency, TF over GST control)
[2]
  binding signal: 1.28 fold enrichment (6-mer frequency, TF over GST control)
[3]
  binding signal: 1.28 fold enrichment (6-mer frequency, TF over GST control)
[4]
  binding signal: 1.23 fold enrichment (6-mer frequency, TF over GST control)
[5]
  binding signal: 1.3 fold enrichment (6-mer frequency, TF over GST control)
[6]
  binding signal: 1.31 fold enrichment (6-mer frequency, TF over GST control)
[7]
  binding signal: 1.25 fold enrichment (6-mer frequency, TF over GST control)
[8]
  binding signal: 1.37 fold enrichment (6-mer frequency, TF over GST control)

## TTTTCT
[1]
  binding signal: 1.36 fold enrichment (6-mer frequency, TF over GST control)
[2]
  binding signal: 1.35 fold enrichment (6-mer frequency, TF over GST control)
[3]
  binding signal: 1.32 fold enrichment (6-mer frequency, TF over GST control)
[4]
  binding signal: 1.28 fold enrichment (6-mer frequency, TF over GST control)
[5]
  binding signal: 1.42 fold enrichment (6-mer frequency, TF over GST control)
[6]
  binding signal: 1.26 fold enrichment (6-mer frequency, TF over GST control)
[7]
  binding signal: 1.54 fold enrichment (6-mer frequency, TF over GST control)
[8]
  binding signal: 1.32 fold enrichment (6-mer frequency, TF over GST control)

## TCTCCA
[1]
  binding signal: 1.42 fold enrichment (6-mer frequency, TF over GST control)
[2]
  binding signal: 1.58 fold enrichment (6-mer frequency, TF over GST control)
[3]
  binding signal: 1.53 fold enrichment (6-mer frequency, TF over GST control)
[4]
  binding signal: 1.5 fold enrichment (6-mer frequency, TF over GST control)
[5]
  binding signal: 1.31 fold enrichment (6-mer frequency, TF over GST control)
[6]
  binding signal: 1.37 fold enrichment (6-mer frequency, TF over GST control)
[7]
  binding signal: 1.41 fold enrichment (6-mer frequency, TF over GST control)
[8]
  binding signal: 1.4 fold enrichment (6-mer frequency, TF over GST control)

## ACATTT
[1]
  binding signal: 1.54 fold enrichment (6-mer frequency, TF over GST control)
[2]
  binding signal: 1.49 fold enrichment (6-mer frequency, TF over GST control)
[3]
  binding signal: 1.42 fold enrichment (6-mer frequency, TF over GST control)
[4]
  binding signal: 1.41 fold enrichment (6-mer frequency, TF over GST control)
[5]
  binding signal: 1.46 fold enrichment (6-mer frequency, TF over GST control)
[6]
  binding signal: 1.59 fold enrichment (6-mer frequency, TF over GST control)
[7]
  binding signal: 1.56 fold enrichment (6-mer frequency, TF over GST control)
[8]
  binding signal: 1.56 fold enrichment (6-mer frequency, TF over GST control)

## CCTATC
[1]
  binding signal: 1.17 fold enrichment (6-mer frequency, TF over GST control)
[2]
  binding signal: 1.22 fold enrichment (6-mer frequency, TF over GST control)
[3]
  binding signal: 1.2 fold enrichment (6-mer frequency, TF over GST control)
[4]
  binding signal: 1.29 fold enrichment (6-mer frequency, TF over GST control)
[5]
  binding signal: 1.3 fold enrichment (6-mer frequency, TF over GST control)
[6]
  binding signal: 1.12 fold enrichment (6-mer frequency, TF over GST control)
[7]
  binding signal: 1.2 fold enrichment (6-mer frequency, TF over GST control)
[8]
  binding signal: 1.12 fold enrichment (6-mer frequency, TF over GST control)

## GCCCTT
[1]
  binding signal: 1.11 fold enrichment (6-mer frequency, TF over GST control)
[2]
  binding signal: 1.16 fold enrichment (6-mer frequency, TF over GST control)
[3]
  binding signal: 1.15 fold enrichment (6-mer frequency, TF over GST control)
[4]
  binding signal: 1.26 fold enrichment (6-mer frequency, TF over GST control)
[5]
  binding signal: 1.07 fold enrichment (6-mer frequency, TF over GST control)
[6]
  binding signal: 1.09 fold enrichment (6-mer frequency, TF over GST control)
[7]
  binding signal: 1.14 fold enrichment (6-mer frequency, TF over GST control)
[8]
  binding signal: 1.27 fold enrichment (6-mer frequency, TF over GST control)
